Measured values: PubChem BioAssay (EPA / NIEHS)
Inconclusive results are not listed. Calls of active or inactive are those of the source. Rule for the calls, unless noted: active = hit-call score of the fitted dose curve at least 0.9, where 1 is the maximum; inconclusive = response in the unintended direction; inactive = score below 0.9.

Key:
[1] = Tanguay_ZF_120hpf_SOMI_legacy: (Legacy) Oregon State University Tanguay Lab 120 Hour Post-fertilization zebrafish Assay for Somite Malformation (AID 2283647)
In short: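 Binary brightfield scoring of somite defects at 120 hpf in 5D wild-type larvae; one dechorionated embryo per well, static exposure from 6 hpf, 28C, sealed and dark. Final DMSO 0.64%; trimethyltin chloride 5uM positive control.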

[2] = Tanguay_ZF_120hpf_PFIN_legacy: (Legacy) Oregon State University Tanguay Lab 120 Hour Post-fertilization zebrafish Assay for Pectoral Fin Malformation (AID 2283648);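 note: each larva judged yes or no for fin defect by brightfield with dead larvae skipped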
In short: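 5D WT zebrafish; pronase dechorionation 4 hpf; 1 embryo/well at 6 hpf; static exposure to 120 hpf, 28C, sealed, foil-covered; final DMSO 0.64% v/v; 5 uM trimethyltin chloride positive control; fin defect scored yes/no.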

[3] = Tanguay_ZF_120hpf_CFIN_legacy: (Legacy) Oregon State University Tanguay Lab 120 Hour Post-fertilization zebrafish Assay for Caudal Fin Malformation (AID 2283649)
In short: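 Dechorionated 5D wild-type zebrafish, static exposure 6–120 hpf, 28C, sealed and dark, 0.64% v/v DMSO final. Binary fin-malformation call at 120 hpf, brightfield; gain of signal vs DMSO baseline.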

[4] = Tanguay_ZF_120hpf_PIG_legacy: (Legacy) Oregon State University Tanguay Lab 120 Hour Post-fertilization zebrafish Assay for Pigmentation Malformation (AID 2283650)
In short: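 Pronase dechorionation at 4 hpf; embryos plated at 6 hpf, one per well; static exposure, sealed and foil-covered, 28C, to 120 hpf; pigmentation read by brightfield, binary; DMSO 0.64% baseline, 5uM trimethyltin chloride positive control.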

[5] = Tanguay_ZF_120hpf_CIRC_legacy: (Legacy) Oregon State University Tanguay Lab 120 Hour Post-fertilization zebrafish Assay for Circulatory Malformation (AID 2283651)
In short: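 Tropical 5D wild-type embryos, dechorionated with pronase at 4 hpf, were placed singly in wells at 6 hpf and exposed statically at 28C to 120 hpf (0.64% DMSO final). Circulatory malformation was scored present/absent by brightfield microscopy.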

[6] = Tanguay_ZF_120hpf_SWIM_legacy: (Legacy) Oregon State University Tanguay Lab 120 Hour Post-fertilization zebrafish Assay for Swim Bladder Malformation (AID 2283654);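 note: swim bladder malformation in each larva scored yes or no under brightfield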
In short: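 Embryos lacking chorions were exposed individually and statically to test chemical from 6 to 120 hpf at 28C, with 0.64% DMSO as vehicle. At 120 hpf, swim bladder malformation was recorded as present or absent by brightfield microscopy.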

[7] = Tanguay_ZF_120hpf_TRUN_legacy: (Legacy) Oregon State University Tanguay Lab 120 Hour Post-fertilization zebrafish Assay for Truncated Body (AID 2283655)
In short: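 Whole-embryo zebrafish screen: dechorionated 5D embryos, static exposure 6–120 hpf, 28C, sealed foil-covered plates, 0.64% DMSO. Binary truncation call; gain of signal versus DMSO baseline.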

[8] = Tanguay_ZF_120hpf_NC_legacy: (Legacy) Oregon State University Tanguay Lab 120 Hour Post-fertilization zebrafish Assay for Notochord and Tail Malformation (AID 2283656)
In short: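 Dechorionated 5D zebrafish, 1/well from 6 hpf; static exposure to 120 hpf, 28C, sealed, dark; final DMSO 0.64% v/v. NC scored binary (present/absent); dead embryos not scored. Fit vs DMSO baseline, gain direction.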

[9] = read-out: solute carrier (SLC22A6), SLC22A6 (gene 9356); experiment: LTEA_HepaRG_SLC22A6: Life Technologies and Expression Analysis (LTEA) Assay for solute carrier (SLC22A6) using HepaRG (AID 2283653; active = hit-call score of the fitted dose curve at least 0.9, where 1 is the maximum; inactive = score below 0.9); details: mRNA level, 48 h; actives raise or lower the signal
In short: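 HepaRG, human liver line; 48 h chemical exposure; 8-pt half-log series from 100 uM in 0.5% DMSO, duplicate wells. Readout: TaqMan qRT-PCR of SLC22A6 mRNA, housekeeping-normalised; bidirectional curve fit vs DMSO baseline.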

[10] = read-out: kallikrein-3 (KLK3), KLK3 (gene 354); experiment: LTEA_HepaRG_KLK3: Life Technologies and Expression Analysis (LTEA) Assay for kallikrein-3 (KLK3) using HepaRG (AID 2283652; active = hit-call score of the fitted dose curve at least 0.9, where 1 is the maximum; inactive = score below 0.9); details: mRNA level, 48 h; actives raise or lower the signal
In short: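 Differentiated human HepaRG cells in serum-free induction medium exposed 48 h in duplicate, eight-point half-log series from 100 uM in 0.5% DMSO. KLK3 mRNA by qRT-PCR, normalised to ACTB, GAPDH, POLR2A; bidirectional fit versus DMSO.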

Measured: AC50

COCc1cnc(C2=NC(C)(C(C)C)C(=O)N2)c(C(=O)O)c1 (centres undefined)
not listed: [8] | [9] | [10]
inactive: all other assays above

COc1ccc(-c2ccccc2)cc1NNC(=O)OC(C)C
not listed: [6] | [9] | [10]
inactive: all other assays above

CCCCC(C#N)(Cn1cncn1)c1ccc(Cl)cc1 (centres undefined)
active: [2] 24.1 µM | [7] 48 µM
not listed: [6] | [10]
inactive: all other assays above

CCNP(=S)(OC)O/C(C)=C/C(=O)OC(C)C (centres undefined)
inactive: [2] | [3] | [4] | [5] | [7] | [8]

COc1cc(Cl)c(OC)cc1Cl
inactive: [1] | [2] | [3] | [4] | [5] | [8]

CCOC(=O)C(C)OC(=O)c1cc(Oc2ccc(C(F)(F)F)cc2Cl)ccc1[N+](=O)[O-] (centres undefined)
inactive: [1] | [2] | [3] | [5] | [7] | [8]

C=CCOC(=O)C(C)(C)OC(=O)c1cc(-n2c(=O)cc(C(F)(F)F)n(C)c2=O)ccc1Cl
inactive: [2] | [3] | [4] | [5] | [7]

Nc1c(Cl)c(F)nc(OCC(=O)O)c1Cl
inactive: [1] | [3] | [4] | [5] | [7] | [8]

Cc1cnc(C2=NC(C)(C(C)C)C(=O)N2)c(C(=O)O)c1 (centres undefined)
inactive: [1] | [2] | [4] | [5] | [7] | [8]

CCCCC(O)(Cn1cncn1)c1ccc(Cl)cc1Cl (centres undefined)
inactive: [1] | [2] | [4] | [5] | [7] | [8]

O=C(O)c1c(Cl)ccc2cc(Cl)cnc12
inactive: [2] | [3] | [4] | [8]

COC(=O)NC(=S)Nc1ccccc1NC(=S)NC(=O)OC
not listed: [5] | [9] | [10]
inactive: all other assays above

COP(=S)(OC)SCn1nnc2ccccc2c1=O
inactive: [3] | [4] | [5] | [6] | [8]

CN/C(=N\[N+](=O)[O-])NCc1cnc(Cl)s1
inactive: [1] | [2] | [3] | [5] | [7] | [8]

CO/N=C(/C1=NOCCO1)c1ccccc1Oc1ncnc(Oc2ccccc2Cl)c1F
active: [3] 6.85 µM
inactive: [1] | [2] | [5] | [8]

COCC(=O)N(c1c(C)cccc1C)C(C)C(=O)OC (centres undefined)
inactive: [1] | [3] | [4] | [5] | [6] | [7]

C=C(C)CN(CC)c1c([N+](=O)[O-])cc(C(F)(F)F)cc1[N+](=O)[O-]
not listed: [3] | [9] | [10]
inactive: all other assays above

CSC(=O)c1c(C(F)F)nc(C(F)(F)F)c(C(=O)SC)c1CC(C)C
inactive: [1] | [2] | [3] | [5] | [7] | [8]

Nc1c(Cl)c(Cl)nc(C(=O)O)c1Cl
not listed: [1] | [6] | [7]
inactive: all other assays above

CC1(C)CCC(=Cc2ccc(Cl)cc2)C1(O)Cn1cncn1 (centres undefined)
inactive: [2] | [3] | [5] | [6] | [7] | [8]

CC(C)Nc1nc(Cl)nc(NC(C)C)n1
inactive: [1] | [2] | [3] | [5] | [7] | [8]

CNC(=O)Oc1cccc2ccccc12
inactive: [1] | [3] | [5] | [7]

Cc1ccc(N=CN(C)C=Nc2ccc(C)cc2C)c(C)c1
not listed: [5] | [9] | [10]
inactive: all other assays above

CCOc1cc(C(C)(C)C)ccc1C1COC(c2c(F)cccc2F)=N1 (centres undefined)
inactive: [1] | [2] | [3] | [6] | [7] | [8]

CC(C)=CC1C(C(=O)OCc2coc(Cc3ccccc3)c2)C1(C)C (centres undefined)
inactive: [2] | [3] | [4] | [5]

COC(=O)NS(=O)(=O)c1ccc(N)cc1
inactive: [2] | [3] | [4] | [7] | [8]

O=C(Nc1ccccc1-c1ccc(Cl)cc1)c1cccnc1Cl
inactive: [1] | [2] | [4] | [5] | [6] | [7]

CC(C)C1(C)N=C(c2ncccc2C(=O)O)NC1=O (centres undefined)
inactive: [2] | [3] | [4] | [7] | [8]

CCOc1nc(C(Cl)(Cl)Cl)ns1
inactive: [1] | [3] | [4] | [7]

Clc1cccc(C(Cl)(Cl)Cl)n1
inactive: [1] | [2] | [3] | [5] | [7] | [8]

Clc1nc(Cl)nc(Nc2ccccc2Cl)n1
inactive: [2] | [3] | [5] | [7] | [8]

CC(C)N1C(=O)c2ccccc2NS1(=O)=O
inactive: [1] | [2] | [5] | [7]

CC(C)N1C(=O)N(c2ccccc2)CSC1=NC(C)(C)C
inactive: [1] | [2] | [3] | [4] | [7] | [8]

CCN(CC)c1nc(C)cc(OP(=S)(OC)OC)n1
not listed: [5] | [9] | [10]
inactive: all other assays above

OC(c1ccc(Cl)cc1)(c1ccc(Cl)cc1)C(Cl)(Cl)Cl
inactive: [2] | [3] | [4] | [5] | [6] | [8]

O=c1n(Cl)c(=O)n(Cl)c(=O)n1Cl
inactive: [2] | [3] | [4] | [5] | [7] | [8]

CCNC(=O)NC(=O)C(C#N)=NOC
inactive: [3] | [5] | [7] | [8]
active: [1] 41.6 µM | [2] 45.6 µM | [6] 53.2 µM

CN=C=S
not listed: [1] | [8] | [10]
inactive: all other assays above

CCCCOCN(C(=O)CCl)c1c(CC)cccc1CC
inactive: [1] | [2] | [3] | [4] | [7] | [8]
